Assay outcomes as filed in PubChem.
An excerpt weighted towards active compounds, which were near 0.44% of everything screened.
EPAC2 antagonist – blocks human EPAC2 exchange factor; 0.18% of 360,000 active; Potency, µM (highest dose often 114 µM), actives largely listed as inhibitors; Q8WZA2; EPAC2 GEF exchange of Rap1B-BODIPY-GDP, fluorescence; note: nearly all actives have a fitted effect of over 45% in size
EPAC2 ag – activates human EPAC2 exchange factor. AID 720711. 0.079% of 360,000 active. Potency, µM (series often up to 154 µM), usual class: activators. EPAC2 activation, biochemical qHTS; response scale: 100% = 6.5 mM cAMP response; note: nearly all actives have a fitted effect of over 50% in size
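Setup: EPAC2 100 nM, labeled Rap1B complex 250 nM, free GDP 50 uM. Compound titrations pinned in, brief spin, 5 min room temperature incubation. Kinetic fluorescence read over 30 min, normalized to 6.5 mM cAMP.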
EPAC1 antag – blocks human EPAC1 exchange factor; EPAC1 GEF assay, Rap1b-BODIPY-GDP exchange fluorescence; Potency, µM (titrated, usually from 115 µM), actives largely listed as inhibitors; 0.14% of 360,000 active; note: nearly all actives have a fitted effect of over 50% in size
Target sequence (O95398 whole entry, looked up): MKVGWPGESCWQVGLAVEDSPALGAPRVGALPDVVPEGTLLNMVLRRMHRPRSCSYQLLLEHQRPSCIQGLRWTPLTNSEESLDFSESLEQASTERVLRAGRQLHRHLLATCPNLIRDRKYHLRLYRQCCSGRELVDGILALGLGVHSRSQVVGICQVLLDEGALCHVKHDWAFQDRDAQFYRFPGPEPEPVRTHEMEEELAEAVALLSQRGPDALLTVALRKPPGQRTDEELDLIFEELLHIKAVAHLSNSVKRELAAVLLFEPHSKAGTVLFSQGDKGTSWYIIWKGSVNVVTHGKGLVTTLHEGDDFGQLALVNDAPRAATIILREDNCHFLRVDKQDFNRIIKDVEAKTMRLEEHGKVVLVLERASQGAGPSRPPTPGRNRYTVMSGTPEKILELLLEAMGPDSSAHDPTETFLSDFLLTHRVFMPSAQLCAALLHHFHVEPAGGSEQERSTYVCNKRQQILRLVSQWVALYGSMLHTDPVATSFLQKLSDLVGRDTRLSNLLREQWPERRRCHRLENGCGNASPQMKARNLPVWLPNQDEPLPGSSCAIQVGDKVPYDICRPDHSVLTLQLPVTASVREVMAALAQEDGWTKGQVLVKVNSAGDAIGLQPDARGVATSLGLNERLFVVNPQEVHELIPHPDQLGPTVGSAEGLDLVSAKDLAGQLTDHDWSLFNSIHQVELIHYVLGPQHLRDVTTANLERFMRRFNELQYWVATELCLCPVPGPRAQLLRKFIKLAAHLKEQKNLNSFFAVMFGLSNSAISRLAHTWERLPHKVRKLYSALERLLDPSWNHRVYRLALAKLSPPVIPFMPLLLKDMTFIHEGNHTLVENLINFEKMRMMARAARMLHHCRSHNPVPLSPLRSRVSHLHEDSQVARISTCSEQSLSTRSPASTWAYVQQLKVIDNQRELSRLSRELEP
EPAC1 ag – agonists of human EPAC1; 0.073% of 360,000 active; EPAC1 agonist qHTS, biochemical assay; response scale: 100% = response to 6.5 mM cAMP; AID 720707; Potency, µM (highest dose often 154 µM), most hits filed as activators; note: nearly all actives have a fitted effect of over 60% in size
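Fluorescent GDP-exchange assay: 100 nM EPAC1 with 250 nM Rap1B preloaded with BODIPY-GDP and 50 uM GDP; compounds tested as concentration series, 5 min at room temperature, then read every 5 min for 30 min (ex 480/em 540 nm); normalized to 6.5 mM cAMP.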
USP1-UAF1 inh – USP1/UAF1 (human) deubiquitinase inhibition. O94782. recombinant USP1/UAF1, Ub-Rhodamine cleavage fluorescence. Potency, µM (titrated, usually from 57.1 µM), most hits filed as inhibitors. 0.23% of 390,000 active. AID 743255; note: nearly all actives have a fitted effect of over 60% in size
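USP1/UAF1 complex at 1 nM was preincubated with compound for 15 min at room temperature, then Ub-Rho substrate (150nM final) was added. Fluorescence (480/540 nm) was read kinetically, 6 reads every 60 seconds.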
USP2a inh – inhibitors of human ubiquitin-specific protease USP2a | O75604 | USP2 core, Ub-CHOP2 coupled fluorogenic reporter, 485/531 | Potency, µM (top dose mostly 38.3 µM), actives largely listed as inhibitors | 0.01% of 330,000 active
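USP2 core (10nM final) preincubated 30min RT with compound in 20mM Tris-HCl pH 8.0, 2mM CaCl2, 2mM beta-mercaptoethanol, 0.05% CHAPS; 25nM Ub-CHOP2 plus 25nM reporter substrate added, fluorescence (Ex485/Em531) read after 60min.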
A number is an active result; 0 = inactive; ? = inconclusive; - = no result given; ! = not confirmed by another sample. Calls come from the whole dose curve; as a rule, active = well fitted curve in the direction sought with a large enough effect; inconclusive = small, poorly fitted or top-dose-only effect, or another doubt; inactive = no such curve, though single readings can be large; an effect the other way counts as inactive or inconclusive.

SMILES | EPAC2 antagonist | EPAC2 ag | EPAC1 antag | EPAC1 ag | USP1-UAF1 inh | USP2a inh
CCOC(=O)c1c(C)sc(-c2c(-c3cc(C)ccc3C)[nH]c3c2c(=O)[nH]c(=O)n3C)c1O | - | - | - | - | 25µM | -
COc1ccc(NC(=O)CSc2nc3nc(-c4cccs4)cc(C(F)(F)F)c3c(=O)[nH]2)c(OC)c1 | 0 | 0 | 31.6µM | 0 | 0 | 0
C=C1c2ccccc2O[C@H](C(=O)OCC)[C@@H]1C1CCCCC1 | ? | 0 | 0 | 0 | ? | 0
CC(=O)Nc1scc(-c2ccccc2)[n+]1-c1ccc(C)cc1 | 32µM | 0 | 0 | 0 | 0 | 0
O=c1c(-c2c(O)cc(O)c3c(=O)cc(-c4ccc(O)cc4)oc23)c(-c2ccc(O)cc2)oc2cc(O)cc(O)c12 | 0 | 0 | 56.2µM | 0 | 0 | 0
CN(C)CCCN(C(=O)c1ccc(S(=O)(=O)N(C)C2CCCCC2)cc1)c1nc2ccc(F)cc2s1 | 0 | 0 | 0 | 0 | 0 | 0
COc1cccc(NC2c3ccccc3C(=O)N2Cc2ccco2)c1 (stereo not given) | 0 | 0 | 0 | 0 | 0 | 0
COc1cc(S(=O)(=O)N(Cc2cccs2)CC2CCCO2)ccc1-n1cnnn1 (stereo not given) | 0 | 0 | 0 | 0 | 0 | 0
N#Cc1sc2nc(-c3ccccc3)cc(-c3ccco3)c2c1N | 0 | 0 | 35µM | 0 | 4µM | 0
COc1cccc(C2CC(=O)Nc3c2c(=O)[nH]c2nc4ccccc4n32)c1 (stereo not given) | - | - | - | - | 0 | -
CN(C)CCCN1C(=O)c2cccc3c(Br)ccc(c23)C1=O | 0 | 0 | 0 | 0 | 0 | 0
Cn1cc(/C=C2\SC(=S)N(NC(=O)c3ccccc3Cl)C2=O)c2ccccc21 | 0 | ? | 0 | 100µM | ? | 0
Cc1ccc(-c2nc3cc(Cl)ccc3o2)cc1NC(=O)c1cc2ccccc2o1 | - | - | - | - | 0 | -
COc1ccc(N2CCN(S(=O)(=O)c3ccc4c(c3)CC(C)N4C(C)=O)CC2)cc1 (stereo not given) | - | - | - | - | 0 | -
O=C(O)CCCCCN1C(=O)/C(=C\c2cn(-c3ccccc3)nc2-c2cccs2)SC1=S | 0 | 0 | 0 | 0 | ? | 0
CCOCCn1ccc2c(OCC(=O)Nc3cc(C(F)(F)F)ccc3Cl)cccc2c1=O | - | - | - | - | 0 | -
CCOC(=O)c1c(N2C(=O)Nc3cc(Cl)c(Cl)cc3N2O)sc2c1CCCCC2 | 0 | 0 | 50.1µM | 0 | 0 | 0
CC(=O)Nc1ccc(Nc2nc3ccccc3nc2NS(=O)(=O)c2ccc(Cl)c([N+](=O)[O-])c2)cc1 | 79µM | 0 | ? | 0 | ? | -
CCCC(=O)O[C@@H]1C[C@@H](C)N(C(=O)c2ccccc2)c2ccc(C)cc21 | 20µM | 0 | 0 | 0 | 0 | 0
Nc1c(N2CCCC2)cc(Cl)c2nonc12 | ? | ? | ? | 0 | 15.8µM | 0
CN(C)c1ccc(/C=C2\CCC/C(=C\c3ccccc3)C2=O)cc1 | 0 | ? | 0 | 0 | 32µM | 0
CC(=O)Nc1ccc(S(=O)(=O)Nc2nc3ccccc3nc2Nc2ccc(N)cc2)cc1 | 0 | 0 | ? | 0 | 0 | 0
Fc1ccc(C(Nc2ccccn2)c2c[nH]c3ccccc23)cc1 (stereo not given) | 45µM | 0 | 0 | 0 | 0 | 0
O=C1Cc2ccccc2C(=O)N1Cc1ccccc1 | 0 | 0 | 0 | 0 | 3.16µM | 0
CCOC(=O)C1=C(C)NC(C)=C(C(=O)OCC)C1 | 0 | 0 | 0 | ? | 22µM! | 0
SMILES | EPAC2 antagonist | EPAC2 ag | EPAC1 antag | EPAC1 ag | USP1-UAF1 inh | USP2a inh
CCOc1ccc(CCNC(=O)CCn2c(=O)c3cccn3c3cccnc32)cc1 | - | - | - | - | 0 | -
O=c1c(S(=O)(=O)c2cccc(Cl)c2)cn(Cc2ccccc2)c2cc(N3CCOCC3)c(F)cc12 | - | - | - | - | 0 | -
O=C(NCc1cccc(F)c1)c1cccc2c1C(=O)c1ccc(N3CCCC3)cc1S2(=O)=O | 0 | ? | 0 | 28µM | ? | 0
Cc1ccc(-c2csc(Nc3ccc(C(=O)O)cc3)[n+]2Cc2ccccc2)cc1 | 0 | 0 | 0 | 0 | 0 | 0
CCN1C/C(=C/c2ccc(N3CCOCC3)cc2)C(=O)/C(=C/c2ccc(N3CCOCC3)cc2)C1 | 0 | 89µM | 0 | 63µM | ? | 0
Cc1cc(C)c2sc(N(CCCN(C)C)C(=O)c3ccc(S(=O)(=O)N(C)C4CCCCC4)cc3)nc2c1 | 0 | 0 | 0 | 45µM | 0 | 0
Nc1ccc(N2CCCCC2)c2nonc12 | ? | 0 | 10µM | 0 | 4.47µM | 0
O=C(NCc1ccco1)c1cccc2c1C(=O)c1ccc(N3CCC(Cc4ccccc4)CC3)cc1S2(=O)=O | 0 | 0 | 0 | 0 | 28µM | 0
O=C(C1CC1)N1CCc2cc(Br)cc(S(=O)(=O)N3CCN(c4cccc(C(F)(F)F)c4)CC3)c21 | - | - | - | - | 0 | -
Cc1ccc(C)c(-c2[nH]c3c(c2-c2c(-n4cccc4)n(C)c(=O)n(C)c2=O)c(=O)n(C)c(=O)n3C)c1 | - | - | - | - | 0 | -
COc1ccc(CNC(=O)c2cc(C)nc3c2c(C)nn3-c2cccc(Cl)c2C)cc1 | - | - | - | - | 0 | -
COc1ccccc1N1CCN(c2ccc3c(c2)S(=O)(=O)c2cccc(C(=O)NCc4ccc(F)cc4)c2C3=O)CC1 | 0 | 0 | 0 | 0 | 0 | -
CCOC(=O)C1=C(N)c2ccccc2CC1C1CCCC1 (stereo not given) | 16µM | 0 | 0 | 0 | 0 | 0
COc1cc(/C=C2/C(=O)c3cccc([N+](=O)[O-])c3C2=O)c(Br)cc1O | 0 | 0 | 40µM | 0 | ? | 0
COc1cc(/C=C(\C#N)c2nc3ccccc3s2)cc([N+](=O)[O-])c1O | ? | 0 | 79.4µM | 0 | 0 | 0
O=C1/C(=C/c2ccccc2)CCCc2ccccc21 | 0 | 0 | 0 | 0 | 0 | 0
Cc1ccc(CNC(=O)CSc2nnc(C)c3c(C)n(-c4ccccc4)nc23)cc1 | - | - | - | - | 0 | -
O=C(O)CCCCCN1C(=O)/C(=C/c2cn(-c3ccccc3)nc2-c2cccs2)SC1=S | 0 | 0 | 0 | 89µM | ? | -
CCN1C(=O)c2cccc3c(N)ccc(c23)C1=O | 0 | 63.1µM | 0 | 100µM | 0 | ?
COc1ccc(CNC(=O)Cn2ncn3nc(-c4cccs4)cc3c2=O)cc1 | - | - | - | - | 0 | -
COC(=O)C1=CN(Cc2cccs2)C=C(C(=O)OC)C1c1cccc(O)c1 | 50µM | 0 | 0 | 0 | 0 | 0
CCN(CC)c1ccc(N)cc1 | 0 | 0 | 0 | 0 | 0 | 0
CCOc1ccc(-n2c(=O)c3c(C)c(C)sc3n(Cc3cc(=O)n4cc(Cl)ccc4n3)c2=O)cc1 | - | - | - | - | 0 | -
CC(=O)[C@H]1[C@@H]2C(=O)N(c3cccc(Cl)c3)C(=O)[C@@H]2[C@H]2c3ccccc3C=CN21 | 0 | 0 | 0 | 0 | 10µM | 0
c1ccc(-n2nnnc2-n2ccnc2)cc1 | 0 | 10µM | 0 | 0 | 0 | 0
CC(Sc1oc(-c2cccs2)nc1S(=O)(=O)c1ccccc1)c1ccccc1 (stereo not given) | - | - | - | - | 0 | -
O=C1c2ccccc2-c2cccc(NS(=O)(=O)c3ccc(C(F)(F)F)cc3)c21 | 0 | 0 | 0 | 0 | 28.2µM | 0
CCOC(=O)c1[nH]c(C)c(C(=O)NC)c1C | 0 | 0 | 0 | 0 | 0 | 0
CCCCCCc1cc2cc(-c3nnc(-c4ccccc4OC)o3)c(=O)oc2cc1O | 0 | 0 | 0 | ? | 14µM | ?
